According to PubChem BioAssay AID1851 (National Center for Advancing Translational Sciences (NCATS), 2009):
Several values for one entry are separate records, joined by “and”; a condition that tells them apart may be missing. Equal entries are not always repeated. In all, about 16,000 compounds went through this assay and about 5,100 (32%) were called active. Another 25% or so got no clear call; they are omitted. The call rests on the fitted dose curve; in most records, active means well fitted curve in the direction sought with a large enough effect; inconclusive means small, poorly fitted or top-dose-only effect, or effect the other way; inactive means no such curve, though single readings can be large or run the other way. Some of the results follow.

Target: Cytochrome P450 3A4 (Homo sapiens) (UniProt P08684)
Assay: Cytochrome panel assay with activity outcomes
Conditions: recombinant CYP, pro-luciferin dealkylation, luminescence, p450-cyp3a4; series mostly up to 57.1 µM; activity, negative = inhibition: at the top concentration
On the % scale 0 is the no-effect control and ±100 the full control effect.

Cytochrome P450 3A4 (Homo sapiens), sequence (P08684 whole entry, looked up): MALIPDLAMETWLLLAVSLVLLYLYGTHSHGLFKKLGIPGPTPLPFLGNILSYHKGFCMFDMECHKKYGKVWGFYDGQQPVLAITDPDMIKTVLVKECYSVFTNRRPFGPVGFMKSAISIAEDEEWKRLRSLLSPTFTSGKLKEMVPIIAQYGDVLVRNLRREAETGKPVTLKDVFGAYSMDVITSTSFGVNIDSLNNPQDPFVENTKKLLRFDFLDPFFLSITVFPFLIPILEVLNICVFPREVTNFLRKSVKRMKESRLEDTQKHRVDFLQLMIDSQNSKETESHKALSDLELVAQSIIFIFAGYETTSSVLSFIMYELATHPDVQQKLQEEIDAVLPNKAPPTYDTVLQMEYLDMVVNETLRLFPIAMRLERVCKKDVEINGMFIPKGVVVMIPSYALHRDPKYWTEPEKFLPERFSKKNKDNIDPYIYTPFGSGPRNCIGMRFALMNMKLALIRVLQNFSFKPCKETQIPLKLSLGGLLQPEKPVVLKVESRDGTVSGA

activity, negative = inhibition, inactive:
O=C1C[C@@H](O)[C@@H](O)[C@H]2[C@@H]3C(=O)N(C4CCCCC4)C(=O)[C@@H]3CC[C@H]12 -5.08% [at 11.4 µM] and -17.3% [at 11.4 µM] and -26.5% [at 11.4 µM]
CCN(CC)c1cc(C)c2cc(NC(=O)CNC(C)=O)ccc2n1 -3.72% [at 11.4 µM]
O=C(O)c1cccc(SSc2cccc(C(=O)O)c2)c1 -11.9% [at 11.4 µM]
C[C@@H](N=C(N)N)C(=O)O -8.02% [at 11.4 µM]
O=C1C2C3C=CC(C3)C2C(=O)N1/N=C/c1cn(Cc2ccccc2)c2ccccc12 (stereo not drawn) -22.4% [at 11.4 µM]
c1ccc2c(CSCc3cccc4ccccc34)cccc2c1 -3.97% [at 11.4 µM]
CC1(C)Oc2ccc(NC(=O)c3ccco3)cc2O1 -1.62%
CC1(C)Cc2c(ccc3ccccc23)C(=O)N1 2.26%
O=C(Nc1ccc(Nc2ccc3c(c2)C(=O)c2ccccc2C3=O)c2c1C(=O)c1ccccc1C2=O)c1ccccc1 -7.98% [at 11.4 µM]
O=C(O)C[C@H](NC(=O)CP(=O)(O)O)C(=O)O.[NH-][C@@H]1CCCC[C@@H]1[NH-].[Pt] -3.72% [at 11.4 µM]
O=C(NCc1ccco1)c1cc(C(=O)C2CC2)c[nH]1 2.35%
CC1CCN(CCc2nc3cc(NC(=O)NC4CCCCC4)ccc3n2C)CC1 -7.07%
O=C(O)CN(CCN(CC(=O)O)CC(=O)O)CC(=O)O.[Cu] 10.2% [at 11.4 µM]
CCOc1ccc(N2C(=O)/C(=C/c3cccs3)N(CC(=O)OC)C2=S)cc1 -26.9%
O=C(O)NCc1ccccc1 (tested in a mixture with another compound) -3.33% [at 11.4 µM]
Cc1ccccc1S(=O)(=O)O[C@@H]1NS(=O)(=O)c2ccccc21 -3.69% [at 11.4 µM]
CC(=O)Nc1ccc(C2=NN(CC#N)C(=O)SC2)cc1 -15.6%
NS(=O)(=O)c1cc(Cl)c(Cl)c(S(N)(=O)=O)c1 0.288% [at 25.6 µM]
COc1ccc(C(=O)c2c[nH]c(C(=O)NCc3cccs3)c2)cc1 -17.8%
O=C(Nc1cccnc1)C1COc2ccccc2O1 (stereo not drawn) -22.7%
COc1ccc(Nc2ncc(C(=O)N3CCN(Cc4ccccc4)CC3)c3ccccc23)cc1 -29.5% [at 2.29 µM]
Cc1ccc(S(=O)(=O)O[C@@H]2[C@H]([C@@H]3COC(C)(C)O3)O[C@H]3OC(C)(C)O[C@@H]32)cc1 -4.72% [at 11.4 µM]
CCOC(=O)N/N=C1/C[C@@H](O)[C@@H](O)[C@@H]2[C@@H]3C(=O)N(CC)C(=O)[C@H]3CC[C@H]12 -6.5% [at 11.4 µM]
Cc1ccnn2cc3c(=O)n(C)c(=O)n(C)c3c12 -5.05%
CCS(=O)(=O)N1CCCC(C(=O)NCCCOC(C)C)C1 (stereo not drawn) -3.86%
Cc1cc(=Nc2ccc3c(c2)c(N)cc(C)[n+]3C)nc(N)n1C 3.03% [at 11.4 µM]
CCCOc1ccc(-c2nc(N)n[nH]2)cc1 8.08% [at 11.4 µM]
CCOC(=O)NNc1nncc2ccccc12 3.81% [at 25.6 µM]
Nc1ccc(C(=O)C[C@H](N)C(=O)O)cc1O -6.46% [at 11.4 µM]
O=S(=O)(O)[C@@H](c1ccccc1)[C@@H](O)c1ccccc1 -6.22% [at 11.4 µM]
CCOC(=O)c1ccccc1N/C=C1\CCCCC1=O -9.45% [at 11.4 µM]
Brc1ccc2ncnc(Nc3cccc4ccccc34)c2c1 20.8% [at 2.29 µM]
COc1ccc2c3c([nH]c2c1)[C@H]1C[C@@H]2[C@@H](C[C@@H](O)[C@H](OC)[C@H]2C(=O)O)CN1CC3 -4.43% [at 11.4 µM]
Cn1c(=O)c2[nH]c([C@@H]3CC(=O)C[C@H](c4nc5c([nH]4)c(=O)n(C)c(=O)n5C)N3)nc2n(C)c1=O 2.95% [at 11.4 µM]
CN1CCN(c2cc(-c3ccc(N(C)C)cc3)ncn2)CC1 -24.7%
O=C(NC1CCCc2ccccc21)c1ccc(=O)[nH]c1 (stereo not drawn) 10.9% [at 2.29 µM]
CC(C)(C)NC(=O)C(=O)NNC(=O)c1ccccc1 5.58%
COc1cc(C)cc(OC)c1/C=C\C(=O)O -4.32% [at 11.4 µM]
C[C@]1(O)CC[C@H]2[C@H]3CC=C4N5CCN=C5CC[C@@]4(C)[C@H]3CC[C@@]21C -12.7% [at 11.4 µM]
CCOC(=O)N/N=C1/C[C@@H](O)[C@@H](O)[C@@H]2[C@@H]3C(=O)N(Cc4ccccc4)C(=O)[C@H]3CC[C@H]12 -22% [at 11.4 µM]
Cc1nc(SCC(=O)c2cc3ccccc3oc2=O)c(C#N)c(C)c1C(=O)Nc1ccccc1 25.5%
CN1CCc2[nH]nc(-c3n[nH]c4c3CN(C)CC4)c2C1 -6.16% [at 11.4 µM]
COc1n[nH]c2nncnc12 3.1%
C#CCCCO/N=C1/C[C@@H](O)[C@@H](O)[C@@H]2[C@@H]3C(=O)N(Cc4ccccc4)C(=O)[C@H]3CC[C@@H]12 -23.2% [at 11.4 µM]
Cc1ccc(-c2ccc(CCC(=O)O)o2)cc1 -10.7%
COc1ccc(-c2nc(N)c3ncn([C@H]4O[C@@H](CO)[C@@H](O)[C@@H]4O)c3n2)cc1 -0.494% [at 11.4 µM]

AC50, inactive:
CC(C)NC(=O)N1CC2(CCN(S(=O)(=O)c3ccccc3)CC2)C1
NC(N)=NN=Cc1c(Cl)cccc1Cl

AC50, active:
CCN1CCN(c2nc3ccccc3nc2C(C#N)C(=O)OC2CCCCC2)CC1 (stereo not drawn) 10 µM
CC1CSc2nc3sc4c(c3c(=O)n21)CCCC4 (stereo not drawn) 12.6 µM
COc1ccc(C(C(=O)Nc2ccc(F)cc2)N(C(=O)Cn2nnc3ccccc32)C2CC2)cc1 (stereo not drawn) 3.55 µM
N#Cc1cccc(-c2nc(NCCN3CCOCC3)c3ccccc3n2)c1 12.6 µM
COc1cccc(C(=O)/C=C/c2ccc(SC)cc2)c1 3.98 µM
CC1=C/C(=C(/c2ccc(O)c(C)c2)c2ccccc2C(=O)O)C=CC1=O 1.58 µM
COc1cccc(Nc2ncc3nc(-c4cccs4)c(=O)n(CCC#N)c3n2)c1 6.31 µM
Cn1c(=O)c2[nH]c(CCCCc3nc4c([nH]3)c(=O)n(C)c(=S)n4C)nc2n(C)c1=S 1.26 µM
O=C(CCCNS(=O)(=O)c1cccc2nsnc12)NCCc1ccccc1 7.08 µM
CCCC(=O)Nc1c2c(nn1-c1ccc(C)cc1C)CSC2 7.08 µM
Cc1cccc(OCCCCCn2ccnc2)c1 0.562 µM
COc1ccc(-c2nn(-c3ccccc3)cc2/C=N/NC(=O)c2ccc3c(c2)OCO3)cc1 5.01 µM
COCCNc1nc(-c2cccc(OC)c2)nc2ccccc12 5.01 µM
O=C1c2ccccc2C(Cc2ccncc2)(Cc2ccncc2)c2ccccc21 0.501 µM
Cc1cc(C)c(Cn2cnc(-c3ccc([N+](=O)[O-])cc3)c2)c(C)c1 7.94 µM
COc1ccccc1NC(=O)CCN1C(=O)C2CC=C(Cl)CC2C1=O (stereo not drawn) 14.1 µM
COc1ccc2[nH]cc(CCNc3nc(-c4ccccc4OC)nc4ccccc34)c2c1 2.51 µM
CN1CCN(c2ncncc2-c2ccoc2)CC1 7.94 µM
Cc1noc(C)c1-c1cncnc1NC1CC1 7.94 µM
Cc1cc2ccccc2n1CCNC(=O)c1ccccc1 3.98 µM
C=CCNc1nc(SCC=C)nc2ccsc12 12.6 µM
Cc1cccc(-n2nc([N+](=O)[O-])c(=NCc3cccnc3)n2O)c1 15.8 µM
CC(C)(C)c1ccc(COC(=O)CNC(=O)CNC(=O)Cc2ccccc2)cc1 12.6 µM
COc1ccc(O[C@H]2C=C[C@@H](c3ccccc3)O[C@@H]2CO/N=C(\C)CCN2CCCc3nc(C)c(C)cc32)cc1 3.16 µM
c1ccc(Cc2nnc(Sc3ccccc3)c3ccccc23)cc1 12.6 µM
CCN=C(Nc1cccc(F)c1)SC1CC(=O)N(c2ccc(OC)cc2)C1=O (stereo not drawn) 6.31 µM
COc1ccc(/C=N/NC(=O)CCCOc2ccc(Cl)cc2Cl)cc1[N+](=O)[O-] 14.1 µM
COc1ccc(NS(=O)(=O)c2ccc(NC(=O)c3cnn4c(C(F)F)cc(-c5ccc(C)cc5)nc34)cc2)cc1 1.26 µM
COc1ccc(-c2cc(C(F)(F)F)nc(NCc3cccnc3)n2)cc1 4.47 µM
CC(C)(CO)Cc1cc(C(C)(C)C)c(O)c(C(C)(C)C)c1 2.51 µM
Cc1ccc(C(=O)COC(=O)c2ccccc2N2C(=O)C3C4CCC(C4)C3C2=O)cc1C (stereo not drawn) 12.6 µM
O=C(NCCNS(=O)(=O)c1ccccc1Cl)c1cc(OCC(F)(F)F)ccc1OCC(F)(F)F 25.1 µM
FC(F)(F)c1cc(CN2CCCC3(CCNCC3)C2)cc(C(F)(F)F)c1 7.94 µM
COc1ccc(C(=O)Nc2ccc(Cl)cn2)cc1Cl 28.2 µM
C[N+](C)([O-])CCC=C1c2ccccc2CCc2ccccc21 1.26 µM
Clc1ccc(C(c2nnnn2C2CCCC2)N2CCN(Cc3ccncc3)CC2)cc1 (stereo not drawn) 2 µM
CCCN1CC=C2C(C#N)=C(N)C(C#N)(C#N)C(c3cc(OC)ccc3OC)C2C1 (stereo not drawn) 2 µM
Cc1cnc(CNc2ncnc3ccc(-c4ccccc4C(F)(F)F)cc23)cn1 2 µM
COc1ccc(CCn2c(=N)c(C(=O)NCc3ccco3)cc3c(=O)n4ccccc4nc32)cc1 14.1 µM
CCn1c(SCC(=O)NC2CCCc3ccccc32)nnc1-c1cccs1 (stereo not drawn) 2.82 µM
